High-throughput results as filed in PubChem BioAssay.
An excerpt weighted towards active compounds, which were near 3% of everything screened.
SENP8 block-1 – SENP8 protease inhibitors, primary screen, biochemical, luminescence | 330,000 compounds, 1.2% hits | Sentrin-specific protease 8 (Homo sapiens), Q96LD8 | AID 2540, 2010 | purified SENP8, Z-RLRGG-aminoluciferin cleavage | inhibition, % at 10 µM; in the data active means inhibition above about 50%
SENP8 block-2 – human SENP8 protease inhibitors, primary screen, biochemical, fluorescence, Nedd8 protein substrate, uHTS; Sentrin-specific protease 8 (Homo sapiens), Q96LD8; recombinant SENP8; inhibition, % at 20 µM; 360,000 compounds, 0.64% hits; AID 602440, 2012; in the data active means inhibition mostly above about 40%, no sharp cut-off; inactive means mostly below about 27%
SENP6 inh – SENP6 protease inhibitors, primary screen, biochemical, luminescence, uHTS | Recombinant SENP6 catalytic domain, aminoluciferin luminescence | 330,000 compounds, 1.8% hits | inhibition, % at 10 µM | Sentrin-specific protease 6 (Homo sapiens), Q9GZR1;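 active means inhibition above about 50% at the single tested dose, limit read from the data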;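 further: plate controls were DMSO wells with enzyme for no effect and DMSO wells lacking enzyme for full effect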
Target sequence (Q9GZR1 628-1112 limits assumed): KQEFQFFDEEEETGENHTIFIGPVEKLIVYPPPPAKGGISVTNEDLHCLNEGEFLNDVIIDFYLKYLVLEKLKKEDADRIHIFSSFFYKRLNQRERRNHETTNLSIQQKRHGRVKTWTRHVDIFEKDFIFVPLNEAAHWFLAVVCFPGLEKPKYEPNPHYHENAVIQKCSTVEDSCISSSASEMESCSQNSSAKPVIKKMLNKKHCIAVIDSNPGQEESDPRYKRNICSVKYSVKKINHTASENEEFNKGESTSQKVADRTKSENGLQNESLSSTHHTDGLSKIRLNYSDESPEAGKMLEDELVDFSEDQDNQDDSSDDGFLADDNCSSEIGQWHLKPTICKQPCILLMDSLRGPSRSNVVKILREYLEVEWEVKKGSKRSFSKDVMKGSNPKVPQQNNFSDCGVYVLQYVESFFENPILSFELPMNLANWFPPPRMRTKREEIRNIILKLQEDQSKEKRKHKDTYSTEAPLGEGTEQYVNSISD
PPC-1+TRAIL kill – compounds killing PPC-1 cancer cells with TRAIL present, primary screen, TRAIL potentiator project, ATPLite luminescence, uHTS | PPC-1 cells + TRAIL, ATPLite viability luminescence | cell killing (% activity), % at 4 µM or 5 µM | 220,000 compounds, 0.41% hits;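 active means cell killing above 50% in the first pass at 4 µM, then a duplicate retest at 5 µM averaging 50% or more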;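 further: plate controls were cells with TRAIL plus DMSO for no effect and medium-only wells lacking cells for full effect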
SENP7 block – SENP7 protease inhibitors, primary screen, biochemical, luminescence, uHTS. Sentrin-specific protease 7 (Homo sapiens), Q9BQF6. recombinant SENP7, Z-RLRGG-aminoluciferin luminescence, 40 min. inhibition, % at 5 µM. 330,000 compounds, 1.5% hits;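 active means inhibition above about 50% at the single test dose, limit read from the data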;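 further: plate controls were DMSO with enzyme for no effect and no enzyme buffer wells for full effect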
C8 TRAIL sens – viability loss with TRAIL in NB7+C8 cells, primary screen, TRAIL sensitizer project, cell-based, ATPlite luminescence | inhibition (viability loss, TRAIL sensitization), % at 10 µM | 360,000 compounds, 1% hits | AID 624354, 2012;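 active means compounds causing at least 50% loss of cell viability in the single-dose screen, relative to plate controls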
Active calls of the source: *; / = not tested or not shown.

SMILES | SENP8 block-1 | SENP8 block-2 | SENP6 inh | PPC-1+TRAIL kill | SENP7 block | C8 TRAIL sens
CC1=C(C(=O)OC(C)C)C(c2cncc(-c3ccc(F)cc3)c2)C(C#N)=C(N)O1 (centres undefined) | 2.8 | -42.5 | -8.1 | 6.5 | 4.5 | 15.2
Cc1cc(=S)c2cccc(C)c2[nH]1 | -5.7 | / | -13.4 | -7.0 | 3.5 | /
CCOC(=O)C1(C)CCCN(C(=O)Cc2ccc3ccccc3c2)C1 (centres undefined) | / | 11.2 | / | / | / | 7.2
Oc1ccccc1/C=N/Nc1cc(N2CCCC2)nc(N2CCCC2)n1 | 14.3 | 58.4* | 49.0 | 0.7 | 45.3 | 14.2
Nc1c(C(=O)NCc2ccco2)c2nc3ccccc3nc2n1CCc1ccc(F)cc1 | 57.6* | -259.4 | 67.1* | 22.6 | 43.7 | 2.6
c1csc(-c2ccnc3ncnn23)c1 | 5.7 | -417.3 | 2.9 | 5.3 | 2.6 | 19.2
O=C(Nc1ccccc1)N1CC=C(c2ccccc2)CC1 | 0.8 | / | 18.5 | 20.3 | 4.4 | /
COC(=O)CSc1nc2cc(C)ccc2cc1C#N | 6.9 | -14.0 | 5.1 | 42.5 | -4.4 | 56.0*
O=C1C(=NO)CCc2ccccc21 | / | 41.9* | / | / | / | 45.9
O=C(Cn1nc(C(F)(F)F)cc1C1CC1)NCc1ccccc1F | -4.1 | 22.2 | -4.4 | 6.6 | -0.7 | -8.6
O=C(Nc1cccc(F)c1)c1ccc2c(c1)OCO2 | 71.0* | 25.7 | 85.8* | 42.2 | 90.3* | 7.6
O=C(Nc1ccc(C(=O)O)cc1)/C(=C\C=C\c1ccccc1)NC(=O)c1ccccc1Br | -22.6 | -2.2 | 1.7 | / | -9.3 | 50.0*
COc1cccc(/C=C/C(=O)c2ccc3c(c2)OCO3)c1OC | -4.4 | 9.9 | 11.4 | / | -1.6 | 41.2
COc1ccc(/C=N/NC(=O)c2ccoc2C)cc1CN1CCN(c2ccc(F)cc2)CC1 | -2.9 | 21.8 | -8.4 | / | -11.8 | 4.3
Cn1c(C(=O)NCCC2=CCCCC2)cc2c(=O)n3ccccc3nc21 | -0.5 | -322.7 | -5.3 | 18.6 | 1.9 | 60.4*
COc1ccccc1C(=O)NNC(=O)c1cccc(O)c1 | -0.1 | 19.9 | 17.3 | / | 5.4 | 50.0*
CC(=O)/C(=N\Nc1ccc(C)cc1)Sc1nncn1C | -6.8 | 16.6 | -11.2 | -3.2 | -1.7 | -29.1
COc1cc(NC(=O)CCc2c(C)noc2C)c(Cl)cc1C(=O)O | 11.0 | -9.4 | -3.7 | / | -4.9 | -5.5
Cc1c(Cl)cccc1Nc1nc(N)nc(CSCCO)n1 | / | 9.3 | / | -21.6 | / | -12.7
O=C(CN(c1cccc(C(F)(F)F)c1)S(=O)(=O)c1ccc(Cl)c([N+](=O)[O-])c1)NCc1ccc(F)cc1 | -10.3 | 9.0 | -14.4 | 63.1* | -2.8 | -7.6
O[C@H]1CN(CC2CCCCC2)[C@@H](c2ccc(Cl)cc2)C[C@@H]1n1cc(-c2ccc(F)cc2)nn1 | / | 7.5 | / | / | / | 25.6
COc1cccc(N/C=C/C(=O)c2ccc(Cl)cc2)c1 | / | -96.1 | / | 52.8* | / | 53.4*
Cc1cc(C)c2nc(NNC(=O)c3cc(=O)c4ccccc4o3)sc2c1 | 63.5* | 4.3 | 79.1* | 13.8 | 1.9 | 6.3
O=C(N/N=C1\CCc2ccccc21)c1ccccc1O | 58.0* | -12.6 | 70.6* | 53.7* | 78.1* | 62.7*
Cc1cc(F)ccc1Oc1cc(NN2CCCCC2)c([N+](=O)[O-])cc1[N+](=O)[O-] | -12.5 | 30.7 | -18.0 | / | -14.7 | -3.8
O=C(Oc1c(CN2CCOCC2)cc(Cl)c2cccnc12)c1ccc(F)cc1 | -2.0 | 10.2 | -2.6 | 34.6 | 2.3 | 54.9*
FC(F)(F)c1cccc(Sc2nc(-c3ccccc3)nnc2C(F)(F)F)c1 | 2.0 | 13.2 | 10.4 | 11.9 | 2.8 | 51.0*
Cc1cccc(NC(=S)NC(=O)c2oc3ccccc3c2C)n1 | 5.1 | -0.4 | 19.0 | / | 17.5 | 64.0*
